# Test results published in ChEMBL document CHEMBL3988442, “University of Dundee, Small-Polar-MMV Screening Library” (2021).
# Biological target: T1, Aspartate--tRNA(Asp/Asn) ligase (Mycobacterium tuberculosis (strain ATCC 25618 / H37Rv)) (UniProt P9WFW3); further: in the data most compounds retested in dose-response had high values
# T1 sequence (whole entry): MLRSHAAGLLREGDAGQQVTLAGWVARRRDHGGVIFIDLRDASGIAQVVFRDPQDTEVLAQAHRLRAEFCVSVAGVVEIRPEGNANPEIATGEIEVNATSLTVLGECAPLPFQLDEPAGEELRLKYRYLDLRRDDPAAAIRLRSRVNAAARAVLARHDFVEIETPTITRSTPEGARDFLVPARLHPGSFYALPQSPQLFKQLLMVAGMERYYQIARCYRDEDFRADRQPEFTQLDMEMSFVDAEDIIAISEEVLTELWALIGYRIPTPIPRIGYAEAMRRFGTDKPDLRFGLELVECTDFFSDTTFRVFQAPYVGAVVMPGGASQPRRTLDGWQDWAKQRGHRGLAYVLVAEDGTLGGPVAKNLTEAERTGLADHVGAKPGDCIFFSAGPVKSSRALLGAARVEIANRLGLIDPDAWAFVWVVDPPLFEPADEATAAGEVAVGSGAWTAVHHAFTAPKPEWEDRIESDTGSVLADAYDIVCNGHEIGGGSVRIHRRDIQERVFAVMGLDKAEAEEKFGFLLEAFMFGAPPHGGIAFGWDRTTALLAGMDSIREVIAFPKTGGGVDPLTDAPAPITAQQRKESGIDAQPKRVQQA
# Experiment: Assay for Asp RNA synthetase-1 from Mycobacterium tuberculosis
# Type: functional
# Set-up: scale not given: direction of the effect not stated beside the values
# Conditions: 30 µM
row,Compound,Percent Effect [%]
1,COC(=O)N1CCCN(C(=O)NCc2ccc(Cl)s2)CC1,5.28
2,CC(=O)N1CCCN(C(=O)NCCc2cc(Cl)cc(Cl)c2)CC1,-1.44
3,COc1ccc2c(c1)CCN(CCC(=O)O)CC2,3.94
4,CC(C)c1noc(C(C)N2CCN(Cc3ccsc3)CC2)n1 (stereo not given),-3.93
5,Cc1ccc(C(N)c2cccc(S(C)(=O)=O)c2)cc1 (stereo not given),-0.691
6,CN(C)Cc1nc(C(C)(C)NC(=O)C2CC(=O)N(CC3CC3)C2)no1 (stereo not given),-5.01
7,CC(C)c1nc(C2CCCN2CCc2ccncc2)no1 (stereo not given),1.61
8,Cc1cc(NC(=O)CN2CCn3c(nnc3C3CC3)C2)n(C)n1,-5.68
9,Cn1nccc1C1CCN(CC(O)c2cccc(F)c2)CC1 (stereo not given),-1.6
10,Cc1nc(C)n(CC2CCCCN2Cc2nnc(C3CC3)o2)n1 (stereo not given),1.18
11,Cc1[nH]/c(=N\C(=O)c2csc(NC3CC3)n2)sc1C,-4.09
12,O=C(C1CC=CC1)N1CCC2(CC1)CN(Cc1ccccn1)CCO2,-0.381
13,COCCn1ccc(=O)c(OCC(=O)Nc2ccccc2)c1C,-0.61
14,COCC1CN(C(=O)c2ccoc2C)Cc2nccn2C1 (stereo not given),4.54
15,CNS(=O)(=O)c1ccc(C(=O)N2CCCC(n3cccn3)C2)cc1 (stereo not given),0.589
16,O=C(Cc1ccc2c(c1)OCCO2)NC1CCCC1,-0.698
17,O=C(c1cc(C2CC2)on1)N1CCCC(n2cncn2)C1 (stereo not given),-0.789
18,Cc1cnn(CC2CN(Cc3nnc(C4CC4)o3)CCO2)c1 (stereo not given),-2.56
19,Cc1ccc(C2(CN3CCCC3)CCNCC2)nc1,-4.12
20,Cn1cc(CN2CCc3c(nc(-c4ccccn4)[nH]c3=O)C2)cn1,-3.63

row,Compound,Percent Effect [%]
1,Cn1ccc(C(=O)NC2CCC23CCN(C(=O)c2ccncc2)CC3)c1 (stereo not given),0.319
2,Cc1nn(C)c(Cl)c1C1CCCN1C(=O)c1cc(Cl)c[nH]1 (stereo not given),1.85
3,O=C(O)[C@]12CCCN(Cc3ccccc3)C[C@H]1CN(c1ncccn1)C2,6.32
4,CCCc1noc(CCC(=O)N2CCCC2c2ccsc2)n1 (stereo not given),-1.06
5,O=C1CC2(CCN(CCO)CC2)CN1Cc1cc(F)cc(F)c1,-2.67
6,CCCc1cc(C(=O)N2CCCC(n3ccnc3C)C2)[nH]n1 (stereo not given),-3
7,CC(C)Cc1noc(CN2CCCC(Cn3cncn3)C2)n1 (stereo not given),-2.91
8,Cn1cc(C[C@H]2[C@H](N3CCOCC3)CCN2C(=O)c2ccco2)cn1,-2.37
9,CN1CCN(Cc2ccccc2CNC(=O)c2ccc(Br)cc2)CC1,-0.466
10,O=C1NC2(CCN(C(=O)c3ccccc3)CC2)CC1c1cccnc1 (stereo not given),-4.95
11,Cc1nc(CN2CCN(C(=O)c3cc(C4CC4)on3)CC2)cs1,-5.68
12,CC(C)Nc1nc2c(cc1C(=O)NCC1CC1)CCNCC2,0.611
13,Cc1occc1C(=O)N1CC[C@@H](N2CCOCC2)[C@@H]1Cc1ccccc1,7.49
14,CCc1nc(CC(=O)N2CCOCC2c2ncon2)cs1 (stereo not given),1.11
15,CCc1nnc2n1CCN(CCS(=O)(=O)c1ccccc1)C2,-3.04
16,Cc1noc(C2CCCN(C(=O)c3ccc(Br)cc3F)C2)n1 (stereo not given),-4.41
17,Cc1noc(C(C)C)c1C(=O)NCC(c1cccc(F)c1)N(C)C (stereo not given),-4.05
18,O=C(c1cnc(COc2ccccc2)nc1O)N1CCOCC1,1.28
19,c1cnc(OCc2nnc3n2CCN(CC2CC2)C3)nc1,1.75
20,CS(=O)(=O)c1ccc(OCCNCc2cccc(F)c2)cc1,-5.13

# Biological target: Shiga toxin 2 (Escherichia coli O157:H7) (UniProt P09385+P09386)
# Experiment: E. coli 0.157:H7 Shiga Toxin SOP - stx2 screening assay
# Type: functional
# Set-up: scale not given: direction of the effect not stated beside the values
# Conditions: 30 µM
row,Compound,Percent Effect [%]
1,COC(=O)N1CCCN(C(=O)NCc2ccc(Cl)s2)CC1,-16.1
2,CC(=O)N1CCCN(C(=O)NCCc2cc(Cl)cc(Cl)c2)CC1,-10
3,COc1ccc2c(c1)CCN(CCC(=O)O)CC2,-33.8
4,CC(C)c1noc(C(C)N2CCN(Cc3ccsc3)CC2)n1 (stereo not given),27.9
5,Cc1ccc(C(N)c2cccc(S(C)(=O)=O)c2)cc1 (stereo not given),-0.145
6,CN(C)Cc1nc(C(C)(C)NC(=O)C2CC(=O)N(CC3CC3)C2)no1 (stereo not given),25.1
7,CC(C)c1nc(C2CCCN2CCc2ccncc2)no1 (stereo not given),-7.28
8,Cc1cc(NC(=O)CN2CCn3c(nnc3C3CC3)C2)n(C)n1,19.6
9,Cn1nccc1C1CCN(CC(O)c2cccc(F)c2)CC1 (stereo not given),-15.8
10,Cc1nc(C)n(CC2CCCCN2Cc2nnc(C3CC3)o2)n1 (stereo not given),-4.29
11,Cc1[nH]/c(=N\C(=O)c2csc(NC3CC3)n2)sc1C,7.35
12,O=C(C1CC=CC1)N1CCC2(CC1)CN(Cc1ccccn1)CCO2,3.35
13,COCCn1ccc(=O)c(OCC(=O)Nc2ccccc2)c1C,-38
14,COCC1CN(C(=O)c2ccoc2C)Cc2nccn2C1 (stereo not given),-11.3
15,CNS(=O)(=O)c1ccc(C(=O)N2CCCC(n3cccn3)C2)cc1 (stereo not given),2.6
16,O=C(Cc1ccc2c(c1)OCCO2)NC1CCCC1,3.29
17,O=C(c1cc(C2CC2)on1)N1CCCC(n2cncn2)C1 (stereo not given),-16.7
18,Cc1cnn(CC2CN(Cc3nnc(C4CC4)o3)CCO2)c1 (stereo not given),24.8
19,Cc1ccc(C2(CN3CCCC3)CCNCC2)nc1,-12
20,Cn1cc(CN2CCc3c(nc(-c4ccccn4)[nH]c3=O)C2)cn1,-0.78

row,Compound,Percent Effect [%]
1,Cn1ccc(C(=O)NC2CCC23CCN(C(=O)c2ccncc2)CC3)c1 (stereo not given),-10.5
2,Cc1nn(C)c(Cl)c1C1CCCN1C(=O)c1cc(Cl)c[nH]1 (stereo not given),16.5
3,O=C(O)[C@]12CCCN(Cc3ccccc3)C[C@H]1CN(c1ncccn1)C2,-14.8
4,CCCc1noc(CCC(=O)N2CCCC2c2ccsc2)n1 (stereo not given),8.4
5,O=C1CC2(CCN(CCO)CC2)CN1Cc1cc(F)cc(F)c1,11.4
6,CCCc1cc(C(=O)N2CCCC(n3ccnc3C)C2)[nH]n1 (stereo not given),-5.55
7,CC(C)Cc1noc(CN2CCCC(Cn3cncn3)C2)n1 (stereo not given),-14.7
8,Cn1cc(C[C@H]2[C@H](N3CCOCC3)CCN2C(=O)c2ccco2)cn1,-0.123
9,CN1CCN(Cc2ccccc2CNC(=O)c2ccc(Br)cc2)CC1,0.652
10,O=C1NC2(CCN(C(=O)c3ccccc3)CC2)CC1c1cccnc1 (stereo not given),-5.71
11,Cc1nc(CN2CCN(C(=O)c3cc(C4CC4)on3)CC2)cs1,24.9
12,CC(C)Nc1nc2c(cc1C(=O)NCC1CC1)CCNCC2,2.86
13,Cc1occc1C(=O)N1CC[C@@H](N2CCOCC2)[C@@H]1Cc1ccccc1,6.03
14,CCc1nc(CC(=O)N2CCOCC2c2ncon2)cs1 (stereo not given),11.7
15,CCc1nnc2n1CCN(CCS(=O)(=O)c1ccccc1)C2,8.79
16,Cc1noc(C2CCCN(C(=O)c3ccc(Br)cc3F)C2)n1 (stereo not given),20.7
17,Cc1noc(C(C)C)c1C(=O)NCC(c1cccc(F)c1)N(C)C (stereo not given),8.91
18,O=C(c1cnc(COc2ccccc2)nc1O)N1CCOCC1,-10.9
19,c1cnc(OCc2nnc3n2CCN(CC2CC2)C3)nc1,4.75
20,CS(=O)(=O)c1ccc(OCCNCc2cccc(F)c2)cc1,-38.6
